Data taken from PubChem BioAssay (EPA / NIEHS).
Inconclusive results are not listed. Activity calls are given as the source filed them. Rule for the calls, unless noted: active = hit-call score of the fitted dose curve at least 0.9, where 1 is the maximum; inactive = score below 0.9.

How the values were obtained:
[1] = ATG_Sox_CIS: Attagene CIS-FACTORIAL HepG2 Assay for human SRY-box transcription factor (SOX) (AID 2282960); settings: HepG2 Attagene cis-factorial SOX reporter, mRNA; actives raise or lower the signal
Method in brief: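 Using transiently transfected HepG2 cells, reporter transcription driven by cis elements was assessed 24 h after dosing. Signal was fluorescence of capillary-separated RT-PCR products, with DMSO defining baseline activity.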

[2] = biological target: Transcription factor Sp1 (Homo sapiens) (UniProt P08047); assay: ATG_Sp1_CIS: Attagene CIS-FACTORIAL HepG2 Assay for human Specificity Protein 1 (Sp1) (AID 2282961); settings: HepG2 Sp1 cis-reporter transcription, actives raise or lower the signal
Chain of Transcription factor Sp1 (Homo sapiens) (P08047 whole entry, looked up): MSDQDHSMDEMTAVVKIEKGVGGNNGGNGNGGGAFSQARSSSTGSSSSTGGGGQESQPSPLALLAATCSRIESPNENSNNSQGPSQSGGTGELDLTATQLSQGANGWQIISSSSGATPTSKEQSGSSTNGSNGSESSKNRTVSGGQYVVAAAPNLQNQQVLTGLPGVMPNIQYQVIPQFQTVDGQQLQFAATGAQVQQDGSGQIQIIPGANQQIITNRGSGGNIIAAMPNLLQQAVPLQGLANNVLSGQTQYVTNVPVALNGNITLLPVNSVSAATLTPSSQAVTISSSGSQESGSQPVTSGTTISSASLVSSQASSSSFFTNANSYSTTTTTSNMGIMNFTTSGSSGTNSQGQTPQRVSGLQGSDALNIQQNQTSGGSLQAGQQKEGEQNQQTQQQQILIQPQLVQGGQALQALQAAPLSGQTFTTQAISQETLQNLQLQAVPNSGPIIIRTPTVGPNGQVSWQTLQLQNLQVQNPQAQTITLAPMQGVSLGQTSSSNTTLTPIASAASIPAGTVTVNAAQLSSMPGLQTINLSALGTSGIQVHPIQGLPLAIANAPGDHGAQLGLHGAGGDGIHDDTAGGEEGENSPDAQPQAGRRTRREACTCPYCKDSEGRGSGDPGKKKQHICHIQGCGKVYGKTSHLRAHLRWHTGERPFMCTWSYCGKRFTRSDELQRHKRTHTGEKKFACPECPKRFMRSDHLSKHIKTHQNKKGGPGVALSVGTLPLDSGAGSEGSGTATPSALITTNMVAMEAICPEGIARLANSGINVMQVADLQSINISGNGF
Method in brief: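 After transient transfection of HepG2 cells with cis-promoter reporter units and 24 h chemical treatment, reporter transcripts were quantified by RT-PCR and capillary electrophoresis fluorescence. Gain- and loss-of-signal fitted against DMSO.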

[3] = ATG_SREBP_CIS: Attagene CIS-FACTORIAL HepG2 Assay for human Sterol Regulatory Element Binding (SREBP) (AID 2282962); settings: HepG2 Attagene cis-factorial SREBP reporter, mRNA; actives raise or lower the signal
Method in brief: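 Values derive from bidirectional curve fitting with DMSO as baseline. The underlying measurement is reporter mRNA from cis-element-regulated units in transiently transfected HepG2, quantified by RT-PCR and capillary electrophoresis after 24 h exposure.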

[4] = biological target: Signal transducer and activator of transcription 3 (Homo sapiens) (UniProt P40763); assay: ATG_STAT3_CIS: Attagene CIS-FACTORIAL HepG2 Assay for human Signal Transducer and Activator of Transcription 3 (STAT3) (AID 2282963); settings: HepG2, Attagene cis-factorial STAT3 reporter transcription; actives raise or lower the signal
Chain of Signal transducer and activator of transcription 3 (Homo sapiens) (P40763 whole entry, looked up): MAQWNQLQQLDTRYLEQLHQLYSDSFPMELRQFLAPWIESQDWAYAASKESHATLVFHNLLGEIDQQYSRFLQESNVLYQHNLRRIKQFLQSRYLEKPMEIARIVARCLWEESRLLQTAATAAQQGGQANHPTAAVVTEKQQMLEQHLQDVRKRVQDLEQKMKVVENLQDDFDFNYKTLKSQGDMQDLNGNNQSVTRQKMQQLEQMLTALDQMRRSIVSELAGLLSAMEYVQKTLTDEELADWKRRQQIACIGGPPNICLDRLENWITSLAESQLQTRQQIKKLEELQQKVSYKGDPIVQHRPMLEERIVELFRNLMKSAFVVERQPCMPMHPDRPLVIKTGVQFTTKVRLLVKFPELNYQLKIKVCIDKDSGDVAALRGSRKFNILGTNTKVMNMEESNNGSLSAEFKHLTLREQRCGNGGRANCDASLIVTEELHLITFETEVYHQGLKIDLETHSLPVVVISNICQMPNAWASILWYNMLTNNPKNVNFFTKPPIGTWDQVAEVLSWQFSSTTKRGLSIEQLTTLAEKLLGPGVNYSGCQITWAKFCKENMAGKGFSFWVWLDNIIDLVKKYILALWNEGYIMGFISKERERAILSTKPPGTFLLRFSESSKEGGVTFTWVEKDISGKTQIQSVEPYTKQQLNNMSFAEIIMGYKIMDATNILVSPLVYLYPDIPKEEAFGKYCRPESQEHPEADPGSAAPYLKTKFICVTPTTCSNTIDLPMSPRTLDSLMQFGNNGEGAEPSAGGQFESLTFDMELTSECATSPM
Method in brief: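 HepG2, MRTU-transfected, 24 h dosing. RNA → RT → PCR → FAM label → HpaI → CE. Bidirectional fit vs DMSO.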

[5] = ATG_TA_CIS: Attagene CIS-FACTORIAL HepG2 Assay for human TA Basal Promoter (AID 2282964); settings: HepG2 Attagene CIS-factorial TA basal promoter reporter; actives raise or lower the signal
Method in brief: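 Fluorescence from labelled RT-PCR reporter fragments, separated by capillary electrophoresis, gives the signal. Cells: HepG2 transiently carrying multiple reporter units, 24 h chemical dosing. Gain or loss relative to DMSO.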

[6] = ATG_TCF_b_cat_CIS: Attagene CIS-FACTORIAL HepG2 Assay for human T-Cell-Factor with beta-catenin (TCF/b-cat) (AID 2282965); settings: HepG2 TCF/beta-catenin cis-reporter transcription, actives raise or lower the signal
Method in brief: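 HepG2 cells transiently transfected with multiple cis-promoter-regulated reporter transcription units, so endogenous transcription factor activity is measured. Reporter mRNA read 24 hours after dosing by RT-PCR, fluorescent labelling and capillary electrophoresis; bidirectional fitting against DMSO.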

[7] = ATG_TAL_CIS: Attagene CIS-FACTORIAL HepG2 Assay for human TAL Basal Promoter (AID 2282966); settings: HepG2 Attagene cis-factorial TAL promoter reporter; actives raise or lower the signal;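 note: background control endpoint measuring basal TAL promoter reporter mRNA not a specific factor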
Method in brief: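 Basal-promoter background-control endpoint from a multiplexed HepG2 reporter panel. Cells were exposed 24 h, then reporter mRNA was read by RT-PCR/CE fluorescence and fitted in both directions relative to DMSO.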

[8] = ATG_TGFb_CIS: Attagene CIS-FACTORIAL HepG2 Assay for human Transforming Growth Factor (TGF) (AID 2282967); settings: HepG2 Attagene CIS TGFb reporter, mRNA transcription; actives raise or lower the signal
Method in brief: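 Bidirectional fitting relative to DMSO gave the endpoint. Underlying data: reporter mRNA from HepG2 cells carrying transiently transfected cis-regulated reporter constructs, harvested 24 h after dosing and analyzed by RT-PCR and capillary electrophoresis.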

[9] = ATG_VDRE_CIS: Attagene CIS-FACTORIAL HepG2 Assay for human Vitamin D Receptor Element (VDRE) (AID 2282968); settings: HepG2 VDRE cis-reporter transcription, actives raise or lower the signal
Method in brief: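 Steps: transfect HepG2 with multiple reporter transcription units; dose chemicals 24 h; isolate RNA; RT-PCR; label with 6-FAM primer extension; HpaI digest; capillary electrophoresis. Curves fitted both directions against DMSO.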

[10] = biological target: Estrogen receptor (Homo sapiens) (UniProt P03372); assay: ATG_ERa_TRANS: Attagene TRANS-FACTORIAL HepG2 Assay for human Estrogen Receptor alpha (ERa) (AID 2282970; active = hit-call score of the fitted dose curve at least 0.9, where 1 is the maximum); settings: HepG2 Attagene TRANS ERa GAL4 reporter, mRNA
Chain of Estrogen receptor (Homo sapiens) (P03372 whole entry, looked up, the tested form may be a part): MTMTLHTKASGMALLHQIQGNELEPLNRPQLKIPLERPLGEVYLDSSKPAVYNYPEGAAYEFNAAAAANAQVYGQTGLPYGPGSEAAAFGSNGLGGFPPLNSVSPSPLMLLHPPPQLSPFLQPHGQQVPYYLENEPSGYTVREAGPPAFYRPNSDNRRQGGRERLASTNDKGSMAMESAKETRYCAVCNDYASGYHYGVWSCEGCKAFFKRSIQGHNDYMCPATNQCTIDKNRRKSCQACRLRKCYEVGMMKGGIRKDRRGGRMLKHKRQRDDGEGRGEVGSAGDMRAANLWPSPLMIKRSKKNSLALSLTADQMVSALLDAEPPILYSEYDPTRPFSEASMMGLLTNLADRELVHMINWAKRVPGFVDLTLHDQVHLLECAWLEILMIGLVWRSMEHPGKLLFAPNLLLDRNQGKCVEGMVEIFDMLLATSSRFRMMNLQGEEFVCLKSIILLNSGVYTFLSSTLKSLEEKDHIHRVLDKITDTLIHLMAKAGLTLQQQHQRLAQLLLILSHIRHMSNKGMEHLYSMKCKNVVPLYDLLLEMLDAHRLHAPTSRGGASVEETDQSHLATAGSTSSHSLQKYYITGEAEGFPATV
Method in brief: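 Gal4-fusion ERa transactivation, measured as reporter transcript level in transiently transfected HepG2 cells. Exposure 24 h; RT-PCR plus capillary electrophoresis with fluorescence detection.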

[11] = biological target: X-box-binding protein 1 (Homo sapiens) (UniProt P17861); assay: ATG_Xbp1_CIS: Attagene CIS-FACTORIAL HepG2 Assay for human X-box Binding Protein 1 (XBP1) (AID 2282972); settings: HepG2 XBP1 cis-element reporter, Attagene multiplex; actives raise or lower the signal
Chain of X-box-binding protein 1 (Homo sapiens) (P17861 whole entry, looked up): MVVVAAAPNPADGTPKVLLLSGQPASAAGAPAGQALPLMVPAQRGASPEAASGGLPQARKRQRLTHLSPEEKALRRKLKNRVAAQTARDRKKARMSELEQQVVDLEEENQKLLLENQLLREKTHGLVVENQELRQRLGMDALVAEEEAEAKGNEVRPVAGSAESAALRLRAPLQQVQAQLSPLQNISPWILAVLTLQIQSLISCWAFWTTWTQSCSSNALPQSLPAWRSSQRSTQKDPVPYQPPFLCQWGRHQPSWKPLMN
Method in brief: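 Human hepatoma HepG2, cis-element reporter system, 24 h treatment; mRNA quantified by RT-PCR/CE fluorescence; fit relative to DMSO.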

[12] = ATG_GAL4_TRANS: Attagene TRANS-FACTORIAL HepG2 Assay for GAL4 (Internal Marker) (AID 2282976; active = hit-call score of the fitted dose curve at least 0.9, where 1 is the maximum); settings: HepG2 Attagene TRANS GAL4 internal marker reporter
Method in brief: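 Background-control readout: GAL4-UAS reporter transcript in transiently transfected HepG2 cells after 24 h compound exposure. Measured by RT-PCR, 6-FAM primer extension, HpaI digest and capillary electrophoresis; gain-of-signal fit versus DMSO.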

[13] = biological target: Nuclear receptor subfamily 1 group I member 3 (Homo sapiens) (UniProt Q14994); assay: ATG_CAR_TRANS: Attagene TRANS-FACTORIAL HepG2 Assay for human Constitutive Androstane Receptor (CAR) (AID 2282969; active = hit-call score of the fitted dose curve at least 0.9, where 1 is the maximum;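 note: activators raise reporter mRNA above DMSO so AC50 marks induction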); settings: HepG2 Attagene TRANS-FACTORIAL CAR reporter
Chain of Nuclear receptor subfamily 1 group I member 3 (Homo sapiens) (Q14994 whole entry, looked up, the tested form may be a part): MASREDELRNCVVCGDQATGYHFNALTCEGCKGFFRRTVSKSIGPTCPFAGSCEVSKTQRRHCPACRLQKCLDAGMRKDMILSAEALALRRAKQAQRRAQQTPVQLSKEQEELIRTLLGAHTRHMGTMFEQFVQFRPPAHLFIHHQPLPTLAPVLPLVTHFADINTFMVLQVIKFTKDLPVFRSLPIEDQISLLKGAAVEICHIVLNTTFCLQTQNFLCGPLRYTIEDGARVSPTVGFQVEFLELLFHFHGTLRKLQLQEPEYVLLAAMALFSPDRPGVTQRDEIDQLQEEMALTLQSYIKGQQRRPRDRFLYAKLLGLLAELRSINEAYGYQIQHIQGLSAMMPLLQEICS
Method in brief: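 Steps: transient transfection of HepG2 with multiple GAL4-UAS reporter units; 24 h compound incubation; RNA isolation, RT-PCR, 6-FAM primer extension, HpaI digest; capillary electrophoresis. Gain-of-signal relative to DMSO negative control.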

[14] = ATG_M_19_TRANS: Attagene TRANS-FACTORIAL HepG2 Assay for M19 Transcription Factor (Internal Marker) (AID 2282974; active = hit-call score of the fitted dose curve at least 0.9, where 1 is the maximum); settings: HepG2 Attagene TRANS-FACTORIAL M19 internal marker reporter
Method in brief: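 Gain-of-signal in reporter mRNA, relative to DMSO, was scored from capillary electrophoresis fluorescence. HepG2 cells carried transiently transfected multiple reporter transcription units and were incubated with test chemicals for 24 h.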

[15] = biological target: Estrogen-related receptor gamma (Homo sapiens) (UniProt P62508); assay: ATG_ERRg_TRANS: Attagene TRANS-FACTORIAL HepG2 Assay for human Estrogen-Related Receptor gamma (ERRg) (AID 2282977; active = hit-call score of the fitted dose curve at least 0.9, where 1 is the maximum;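 note: hits increase reporter signal over DMSO so potencies reflect activators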); settings: HepG2 Attagene TRANS reporter, ERRg transactivation
Chain of Estrogen-related receptor gamma (Homo sapiens) (P62508 whole entry, looked up, the tested form may be a part): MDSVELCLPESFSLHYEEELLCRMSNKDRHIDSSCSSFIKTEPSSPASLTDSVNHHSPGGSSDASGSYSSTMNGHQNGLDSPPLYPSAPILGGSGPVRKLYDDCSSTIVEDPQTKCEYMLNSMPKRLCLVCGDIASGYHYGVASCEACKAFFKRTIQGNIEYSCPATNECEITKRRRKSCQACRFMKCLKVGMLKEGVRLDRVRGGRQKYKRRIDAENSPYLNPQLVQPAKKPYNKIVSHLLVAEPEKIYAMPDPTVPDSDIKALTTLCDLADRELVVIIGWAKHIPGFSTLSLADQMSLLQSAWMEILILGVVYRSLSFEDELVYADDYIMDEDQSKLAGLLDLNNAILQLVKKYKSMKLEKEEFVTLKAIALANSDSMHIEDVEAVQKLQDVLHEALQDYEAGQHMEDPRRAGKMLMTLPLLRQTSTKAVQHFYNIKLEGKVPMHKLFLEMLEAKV
Method in brief: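 Induction of reporter transcripts through a chimeric NR-Gal4 protein is quantified in transfected human HepG2 liver cells after 24 h chemical exposure, using RT-PCR with capillary electrophoresis detection and DMSO as baseline.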

[16] = biological target: Bile acid receptor (Homo sapiens) (UniProt Q96RI1); assay: ATG_FXR_TRANS: Attagene TRANS-FACTORIAL HepG2 Assay for Farnesoid X Receptor (FXR) (AID 2282979; active = hit-call score of the fitted dose curve at least 0.9, where 1 is the maximum;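 note: hits raise reporter mRNA above DMSO so AC50 marks FXR activation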); settings: HepG2 Attagene TRANS FXR-GAL4 reporter transcription
Chain of Bile acid receptor (Homo sapiens) (Q96RI1 whole entry, looked up, the tested form may be a part): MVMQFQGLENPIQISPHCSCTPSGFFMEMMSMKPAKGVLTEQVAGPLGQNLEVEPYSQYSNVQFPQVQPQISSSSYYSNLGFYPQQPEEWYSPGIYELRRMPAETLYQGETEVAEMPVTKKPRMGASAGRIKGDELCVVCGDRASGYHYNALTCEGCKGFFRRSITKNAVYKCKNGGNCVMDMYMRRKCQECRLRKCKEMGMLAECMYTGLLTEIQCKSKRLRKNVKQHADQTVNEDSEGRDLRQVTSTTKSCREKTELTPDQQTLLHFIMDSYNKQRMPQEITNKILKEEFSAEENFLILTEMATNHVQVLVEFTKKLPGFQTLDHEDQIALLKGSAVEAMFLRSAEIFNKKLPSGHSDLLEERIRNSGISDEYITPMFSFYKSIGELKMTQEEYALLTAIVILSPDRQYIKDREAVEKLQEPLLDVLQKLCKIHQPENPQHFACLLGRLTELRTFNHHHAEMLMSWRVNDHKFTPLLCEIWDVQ
Method in brief: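 HepG2 cells were transiently transfected with GAL4-UAS reporters driven by chimeric NR-Gal4 proteins and dosed for 24 h. Reporter mRNA was quantified by RT-PCR, fluorescent labelling, HpaI digestion and capillary electrophoresis, with gain of signal scored versus DMSO.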

[17] = biological target: Oxysterols receptor LXR-alpha (Homo sapiens) (UniProt Q13133); assay: ATG_LXRa_TRANS: Attagene TRANS-FACTORIAL HepG2 Assay for human Liver X Receptor alpha (LXRa) (AID 2282980; active = hit-call score of the fitted dose curve at least 0.9, where 1 is the maximum); settings: HepG2 Attagene TRANS reporter, LXRa transactivation
Chain of Oxysterols receptor LXR-alpha (Homo sapiens) (Q13133 whole entry, looked up, the tested form may be a part): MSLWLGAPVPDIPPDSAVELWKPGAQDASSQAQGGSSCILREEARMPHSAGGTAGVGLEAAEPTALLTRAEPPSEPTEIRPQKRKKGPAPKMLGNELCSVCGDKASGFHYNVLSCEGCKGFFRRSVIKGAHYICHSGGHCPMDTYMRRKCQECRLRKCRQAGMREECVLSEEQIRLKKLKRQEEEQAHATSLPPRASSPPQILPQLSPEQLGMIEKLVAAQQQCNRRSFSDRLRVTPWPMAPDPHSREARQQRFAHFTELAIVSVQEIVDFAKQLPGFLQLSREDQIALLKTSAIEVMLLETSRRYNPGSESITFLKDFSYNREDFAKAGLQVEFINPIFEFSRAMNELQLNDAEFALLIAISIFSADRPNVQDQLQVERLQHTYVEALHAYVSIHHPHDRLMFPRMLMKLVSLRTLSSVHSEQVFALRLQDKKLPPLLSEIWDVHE
Method in brief: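 HepG2 cells transiently transfected with GAL4-UAS reporter units for chimeric NR-Gal4 proteins, exposed to chemicals for 24 h. Reporter mRNA quantified by RT-PCR and capillary electrophoresis; gain of signal fitted relative to DMSO.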

[18] = biological target: Glucocorticoid receptor (Homo sapiens) (UniProt P04150); assay: ATG_GR_TRANS: Attagene TRANS-FACTORIAL HepG2 Assay for human Glucocorticoid Receptor (GR) (AID 2282978; active = hit-call score of the fitted dose curve at least 0.9, where 1 is the maximum;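 note: activators score as hits since higher reporter transcript over DMSO is fitted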); settings: HepG2 Attagene TRANS GR reporter, mRNA transcription
Chain of Glucocorticoid receptor (Homo sapiens) (P04150 whole entry, looked up, the tested form may be a part): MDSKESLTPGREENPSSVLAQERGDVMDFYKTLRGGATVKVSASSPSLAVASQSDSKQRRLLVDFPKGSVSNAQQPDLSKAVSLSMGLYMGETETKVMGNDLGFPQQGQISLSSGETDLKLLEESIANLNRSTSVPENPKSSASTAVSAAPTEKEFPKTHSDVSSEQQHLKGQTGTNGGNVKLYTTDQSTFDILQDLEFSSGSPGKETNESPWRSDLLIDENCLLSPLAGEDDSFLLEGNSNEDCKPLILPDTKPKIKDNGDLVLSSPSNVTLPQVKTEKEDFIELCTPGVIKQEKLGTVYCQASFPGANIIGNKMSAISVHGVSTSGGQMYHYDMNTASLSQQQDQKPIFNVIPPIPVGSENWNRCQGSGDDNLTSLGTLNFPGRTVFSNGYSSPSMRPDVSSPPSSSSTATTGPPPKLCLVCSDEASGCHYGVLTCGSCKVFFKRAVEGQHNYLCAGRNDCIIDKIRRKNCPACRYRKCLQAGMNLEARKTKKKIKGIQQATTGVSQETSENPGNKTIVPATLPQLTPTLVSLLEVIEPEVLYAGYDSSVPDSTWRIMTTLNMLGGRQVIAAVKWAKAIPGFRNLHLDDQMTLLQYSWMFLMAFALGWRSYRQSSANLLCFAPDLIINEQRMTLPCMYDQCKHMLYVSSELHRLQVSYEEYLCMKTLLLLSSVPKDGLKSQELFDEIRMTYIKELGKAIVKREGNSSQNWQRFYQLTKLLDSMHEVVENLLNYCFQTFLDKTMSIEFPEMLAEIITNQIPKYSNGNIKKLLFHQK
Method in brief: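 HepG2 transient transfection, multiple reporter units, GAL4-UAS under NR-GAL4 chimera control. 24 h treatment. Reporter mRNA by RT-PCR/CE fluorescence, DMSO as negative control.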

CCCCCCCCCCCCBr
outcome [1]: inactive | outcome [2]: inactive | outcome [3]: inactive | outcome [4]: inactive | outcome [5]: inactive | outcome [6]: inactive | outcome [7]: inactive | outcome [8]: inactive | outcome [9]: inactive | outcome [10]: inactive | outcome [11]: inactive | outcome [12]: inactive

CCOC(=O)C(SP(=S)(OC)OC)c1ccccc1 (stereo not given)
outcome [1]: inactive | outcome [2]: inactive | outcome [3]: inactive | outcome [4]: inactive | outcome [6]: inactive | outcome [7]: inactive | outcome [8]: inactive | outcome [9]: inactive | outcome [13]: inactive | outcome [11]: inactive | outcome [14]: inactive | outcome [12]: inactive | outcome [15]: inactive | AC50 [16]: 30700 nM (active) | outcome [17]: inactive

CCC[CH2][Sn]([Cl])([Cl])[CH2]CCC
AC50 [1]: 1610 nM (active) | AC50 [2]: 966 nM (active) | AC50 [3]: 811 nM (active) | outcome [4]: inactive | outcome [5]: inactive | AC50 [6]: 1820 nM (active) | outcome [7]: inactive | outcome [8]: inactive | AC50 [10]: 1860 nM (active) | AC50 [11]: 1200 nM (active) | outcome [14]: inactive | outcome [16]: inactive

BrCCCCBr
outcome [1]: inactive | outcome [2]: inactive | outcome [3]: inactive | outcome [4]: inactive | outcome [5]: inactive | outcome [6]: inactive | outcome [7]: inactive | outcome [8]: inactive | outcome [11]: inactive | outcome [12]: inactive | outcome [17]: inactive

O=[N+]([O-])c1ccc(Cl)c([N+](=O)[O-])c1
outcome [1]: inactive | outcome [2]: inactive | outcome [3]: inactive | AC50 [4]: 5930 nM (active) | outcome [5]: inactive | outcome [7]: inactive | AC50 [8]: 3710 nM (active) | outcome [9]: inactive | outcome [11]: inactive | outcome [14]: inactive | outcome [17]: inactive

Nc1nc(=S)[nH][nH]1
outcome [1]: inactive | outcome [2]: inactive | outcome [3]: inactive | outcome [4]: inactive | outcome [5]: inactive | outcome [7]: inactive | outcome [8]: inactive | outcome [9]: inactive | outcome [10]: inactive | outcome [11]: inactive | outcome [14]: inactive | outcome [12]: inactive | outcome [18]: inactive | outcome [17]: inactive
